Results reported in PubChem BioAssay (NCATS).
Inconclusive results are not listed. Activity calls are given as the source filed them. Unless noted, calls come from the whole dose curve; as a rule, active = well fitted curve in the direction sought with a large enough effect; inconclusive = small, poorly fitted or top-dose-only effect, or another doubt; inactive = no such curve, though single readings can be large; an effect the other way counts as inactive or inconclusive.

How the values were obtained:
[1] = qHTS assay for small molecule agonists of the antioxidant response element (ARE) signaling pathway (AID 651741; active = well fitted activation curve with a large enough effect in the signal ratio; the % refers to the signal ratio; note: potency is the fitted concentration of half-maximal effect)
How it was run: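 Compounds in DMSO are pinned onto HepG2 ARE-bla cells (2,000/well) that were preincubated 5 h; plates stay 16 h at 37 C, then beta-lactamase activity is detected with LiveBLAzer B/G substrate by fluorescence.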

[2] = qHTS assay for small molecule activators of the p53 signaling pathway (AID 651743; active = well fitted activation curve with a large enough effect in the signal ratio, not every such curve was filed as active; the % refers to the signal ratio; note: series mostly up to about 92 µM; % of control where 0% means no effect); conditions: HCT-116 p53RE-bla, beta-lactamase FRET ratio, 16 h; active compounds read high
How it was run: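 Cell-based beta-lactamase reporter (p53 response elements, HCT-116 background). After a 5-hour preincubation, cells received compound for 16 hours at 37 C; substrate development ran 2 hours at room temperature.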

[3] = qHTS assay for small molecule activators of the nuclear factor-kappa B (NF-kB) signaling pathway (AID 651749; active = well fitted activation curve with a large enough effect in the signal ratio; the % refers to the signal ratio; note: series mostly up to about 77 µM; % of control where 0% means no effect); conditions: NF-kB-bla ME-180 cells, beta-lactamase FRET ratio, 16 h; active compounds read high
How it was run: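 Screening used 2,000 ME-180 reporter cells per well exposed to pinned compound (23 nL) or DMSO; after 16 hr at 37C, beta-lactamase expression under NF-kB control was assessed through FRET.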

[4] = qHTS assay for environmental chemicals that activate the Aryl hydrocarbon Receptor (AhR) signaling pathway (AID 651777); conditions: 1A2-DRE human hepatoma cells, luciferase, 24 h; active compounds read high; note: % of control where 0% means no effect; nearly all actives have a fitted effect of over 15% in size
How it was run: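 1A2-DRE human hepatoma reporter line; 1,200 cells/well; cmpd or DMSO 24 h, 37 C/5% CO2; One-Glo 30 min RT; luciferase lum.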

[5] = target: Peroxisome proliferator-activated receptor alpha (Homo sapiens) (UniProt Q07869); test: qHTS assay for small molecule agonists of the peroxisome proliferator-activated receptor alpha (PPARalpha) signaling pathway (AID 651778); conditions: PathHunter PPARalpha complementation, chemiluminescence, 6 h; max response: active compounds read high; note: potency is the fitted concentration of half-maximal effect
Sequence of Peroxisome proliferator-activated receptor alpha (Homo sapiens) (Q07869 whole entry, looked up): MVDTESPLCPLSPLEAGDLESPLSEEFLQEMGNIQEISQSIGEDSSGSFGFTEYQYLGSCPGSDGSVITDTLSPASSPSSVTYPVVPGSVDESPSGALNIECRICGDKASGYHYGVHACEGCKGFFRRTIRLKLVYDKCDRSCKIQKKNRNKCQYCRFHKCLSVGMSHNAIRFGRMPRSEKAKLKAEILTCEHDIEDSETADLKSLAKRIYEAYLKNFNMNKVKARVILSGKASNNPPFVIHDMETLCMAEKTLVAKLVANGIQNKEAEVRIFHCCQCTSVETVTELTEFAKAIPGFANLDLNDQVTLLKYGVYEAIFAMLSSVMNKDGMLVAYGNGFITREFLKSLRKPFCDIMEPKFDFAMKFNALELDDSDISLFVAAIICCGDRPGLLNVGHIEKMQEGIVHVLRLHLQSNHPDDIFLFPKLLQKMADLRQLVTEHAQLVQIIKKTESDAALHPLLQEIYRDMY
How it was run: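 Cells plated at 2,000/well and held overnight at 37 C, 5% CO2, then compound added by pin tool for 6 hr; after PathHunter detection reagent and 60 min at room temperature, chemiluminescence from enzyme complementation was read.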

[6] = target: Arylsulfatase A (Homo sapiens) (UniProt P15289); test: qHTS screen for enhancers of Arylsulfatase A (ASA1): LOPAC Validation Assay (AID 720538); note: potency is the fitted concentration of half-maximal effect
Sequence of Arylsulfatase A (Homo sapiens) (P15289 whole entry, looked up): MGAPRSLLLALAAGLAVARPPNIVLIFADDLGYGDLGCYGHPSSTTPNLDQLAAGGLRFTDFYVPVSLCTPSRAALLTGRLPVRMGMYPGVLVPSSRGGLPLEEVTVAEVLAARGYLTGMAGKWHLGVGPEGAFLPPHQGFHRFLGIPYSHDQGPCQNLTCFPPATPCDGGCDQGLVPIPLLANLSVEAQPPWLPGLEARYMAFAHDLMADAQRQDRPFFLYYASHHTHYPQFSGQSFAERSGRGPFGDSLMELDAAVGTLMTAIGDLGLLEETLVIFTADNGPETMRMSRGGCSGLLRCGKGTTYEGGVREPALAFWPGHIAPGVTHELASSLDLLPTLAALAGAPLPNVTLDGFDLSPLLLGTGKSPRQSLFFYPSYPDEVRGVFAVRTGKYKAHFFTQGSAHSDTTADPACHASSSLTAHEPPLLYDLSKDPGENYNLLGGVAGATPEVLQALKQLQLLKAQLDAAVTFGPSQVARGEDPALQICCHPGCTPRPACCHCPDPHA
How it was run: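 First, ASA-I179S fibroblasts from an MLD patient adhered for 6 hrs. Next, compounds were added for 48h. Then pNCS substrate (0.5mM final) with lysis buffer reacted 14h at room temperature before NaOH stop and fluorescence measurement.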

[7] = qHTS for compounds that reverse cellular toxicity of Amyloid beta (A-beta) peptide in yeast: LOPAC Validation Assay (AID 720559);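 note: plate controls were DMSO for no effect and equimolar ferric chloride plus clioquinol rescue for full effect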
How it was run: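 Activity is expressed relative to DMSO and an equimolar ferric chloride/clioquinol mix. Compounds were pinned into medium with A-beta-expressing yeast, grown 48 hr at 30 C, then read by absorbance at 600 nm.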

[8] = qHTS for Activators of Parkin Expression: LOPAC Validation Assay (NLuc Reporter) (AID 720572; note: potency is the fitted concentration of half-maximal effect;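 for activation: 0% = DMSO and 100% = positive control compound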)
How it was run: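 Neuronal line stably carrying a FLuc/NLuc coincidence reporter under the Parkin promoter, seeded 24 h, then dosed in 7-point series for 24 h at 37 C. NLuc luminescence read after FLuc; normalized to DMSO and positive control (100%).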

[9] = qHTS for Activators of Parkin Expression: LOPAC Validation Assay (FLuc Reporter) (AID 720573;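 note: 0% = DMSO and 100% = positive control compounds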)
How it was run: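 A neuronal cell line harbouring FLuc and NLuc reporters behind the Parkin promoter was exposed to compounds for 24 h. Firefly luciferase signal, measured after 10 min with detection reagent, was scaled to DMSO and positive-control wells.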

[10] = qHTS assay for small molecule agonists of the antioxidant response element (ARE) signaling pathway measured by Nrf2-dependant transcriptional activity (AID 720636; active = well fitted curve in the direction sought with a large enough effect in the repeat runs; an effect the other way counts as inactive or inconclusive;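 note: HepG2 cells with an ARE-driven luciferase reporter; % of control where 0% means no effect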)
How it was run: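 Cells: ARE-luc HepG2 with Nrf2-responsive luciferase. Medium contained 1% dialyzed FBS. Compound exposure lasted 16 hr at 37 C and 5% CO2, followed by ONE-Glo luciferase detection.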

[11] = qHTS assay for small molecule agonists of the antioxidant response element (ARE) signaling pathway measured by Nrf2-dependant transcriptional activity - cell viability counter screen (AID 720653; active = well fitted curve in the direction sought with a large enough effect in the repeat runs; an effect the other way counts as inactive or inconclusive; note: % is set by controls: 0 for no effect and ±100 for the full control effect); conditions: ARE-bla HepG2 viability, CellTiter-Glo ATP luminescence, 16 h; active compounds read low
How it was run: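 ARE-bla HepG2 cells (2,000/well) rested 5 hrs at 37C/5% CO2, then exposed to compounds in DMSO for 16 hrs. Viability was read in the same wells as intracellular ATP by luminescence, 30 min at room temperature after reagent addition.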

CCCc1c(OCCCOc2ccc(OCC(=O)O)cc2)ccc(C(C)=O)c1O
active: Potency [1] 54.5 µM | Potency [5] 11.2 µM
inactive: activation [2] 16.9% | activation [3] -3.53% | activation [4] 0.459% | Potency [6] | outcome [7] | Potency [8] | Potency [9] | outcome [10] | max response [11] 7.96%

CC(=O)N[C@@H](Cc1c[nH]c2ccccc12)C(=O)OCc1cc(C(F)(F)F)cc(C(F)(F)F)c1
inactive: Potency [6] | outcome [7] | Potency [8]

Nc1ccc(-c2nc3ccc(-c4nc5ccc(N)cc5[nH]4)cc3[nH]2)cc1
inactive: outcome [7] | Potency [8] | Potency [9]
active: Potency [6] 6.75 µM

C=CCN1CCc2cc(O)c(O)cc2C(c2ccccc2)C1 (stereo not given)
inactive: Potency [6] | outcome [7] | Potency [8]

CC(=O)O[C@H]1Cc2ccccc2N(C(N)=O)c2ccccc21
inactive: Potency [6] | outcome [7] | Potency [8]

COc1cc(C(O)C(=O)O)ccc1O (stereo not given)
inactive: Potency [6] | outcome [7] | Potency [8] | Potency [9]

CN(CC[C@@H](Oc1ccc(C(F)(F)F)cc1)c1ccccc1)CC(=O)O
inactive: Potency [6] | outcome [7] | Potency [8] | Potency [9]

CN1CCC2(CCN3CCc4c(oc5ccccc45)C3C2)N(C)C1=O (stereo not given)
inactive: Potency [6] | outcome [7] | Potency [8]

CN1CCc2cc(Cl)c(O)cc2[C@@H](c2ccccc2)C1
inactive: Potency [6] | outcome [7] | Potency [8]

NCCS(=O)O
inactive: Potency [6] | outcome [7] | Potency [8] | Potency [9]

COc1cc(N)c(Cl)cc1C(=O)OCCN1CCCCC1
inactive: Potency [6] | outcome [7] | Potency [8]

CC(C)NC[C@H](O)COc1ccc(CC(N)=O)cc1
inactive: Potency [6] | outcome [7] | Potency [8] | Potency [9]

Nc1ccc(-c2ccc3ccccc3n2)cc1
inactive: Potency [6] | outcome [7] | Potency [8]

N[C@H](C(=O)O)[C@H](Cc1ccccc1)C(=O)O
inactive: Potency [6] | outcome [7] | Potency [8] | Potency [9]

Fc1ccc(CN(C2=NCCN2)c2c(Cl)cccc2Cl)cc1
inactive: Potency [6] | outcome [7] | Potency [8] | Potency [9]

O=C(N[C@@H](Cc1ccccc1)C(=O)CCl)OCc1ccccc1
inactive: Potency [6] | outcome [7] | Potency [8] | Potency [9]

c1ccc2nc(C3=NCCN3)ccc2c1
inactive: Potency [6] | outcome [7] | Potency [8] | Potency [9]

CCCCCCCCCCC/C=C\C(C)(C)/C=C\CCCC(=O)O
inactive: Potency [6] | outcome [7] | Potency [8] | Potency [9]

O=c1onc2cnc3ccccc3n12
inactive: Potency [6] | outcome [7] | Potency [8]

COc1ccc2c(c1)CCC1C2CC[C@@]2(C)C1CC[C@@H]2NCCCCCCN1C(=O)C=CC1=O (stereo not given in full)
inactive: Potency [6] | outcome [7] | Potency [8]

CCCC(=O)NCCc1c2n(c3ccc(OC)cc13)CCCc1ccccc1-2
inactive: Potency [6] | outcome [7] | Potency [8]

COc1ccccc1N1CCN(CCCNc2c(C)c(=O)n(C)c(=O)n2C)CC1
inactive: Potency [6] | outcome [7] | Potency [8]

NS(=O)(=O)c1cccc2c1c([N+](=O)[O-])cc1nc(O)c(O)nc12
active: Potency [6] 10.7 µM
inactive: outcome [7] | Potency [8] | Potency [9]

O=C1Cc2c([nH]c3ccc(Br)cc23)-c2ccccc2N1
active: Potency [8] 5.8 µM
inactive: Potency [6] | outcome [7]

CC[n+]1c(/C=C/C=C2/N(C)c3ccccc3C2(C)C)sc2ccccc21
inactive: Potency [6] | outcome [7] | Potency [8] | Potency [9]

CSc1nc(N)c2ncn([C@@H]3O[C@H](COP(=O)(O)OP(=O)(O)O)C(O)[C@H]3O)c2n1 (stereo not given in full)
inactive: Potency [6] | outcome [7] | Potency [8]

N[C@@H](CS(=O)O)C(=O)O
inactive: Potency [6] | outcome [7] | Potency [8] | Potency [9]

Cc1cccc(C2CN(C)CCc3c2cc(O)c(O)c3Cl)c1 (stereo not given)
inactive: Potency [6] | outcome [7] | Potency [8] | Potency [9]

Cn1c(=O)[nH]c2ncn(C)c2c1=O
inactive: Potency [6] | outcome [7] | Potency [8] | Potency [9]

CCOC(=O)C12CC1/C(=N/O)c1ccccc1O2 (stereo not given)
inactive: Potency [6] | outcome [7] | Potency [8] | Potency [9]

C[C@H]1CC2C3CCC4=CC(=O)C=C[C@]4(C)[C@@]3(Cl)[C@@H](O)C[C@]2(C)[C@@]1(O)C(=O)CO (stereo not given in full)
inactive: Potency [6] | outcome [7] | Potency [8] | Potency [9]

COC1(C2=NCCN2)COc2ccccc2O1 (stereo not given)
inactive: Potency [6] | outcome [7] | Potency [8] | Potency [9]

CCN(CC)CCCCCCCCOC(=O)c1cc(OC)c(OC)c(OC)c1
inactive: Potency [6] | outcome [7] | Potency [8] | Potency [9]

C=CC[C@H](N)C(=O)O
inactive: Potency [6] | outcome [7] | Potency [8] | Potency [9]

O=c1ccn([C@@H]2O[C@H](COP(=O)(O)OP(=O)(O)O)[C@@H](O)[C@H]2O)c(=O)[nH]1
inactive: Potency [6] | outcome [7] | Potency [8] | Potency [9]

NC1C=CC=C(C(=O)O)C1 (stereo not given)
inactive: Potency [6] | outcome [7] | Potency [8] | Potency [9]

CCN1C(=O)C=CC1=O
inactive: Potency [6] | outcome [7] | Potency [8] | Potency [9]

Nc1ccc2c3c(cccc13)C(=O)NC2=O
active: Potency [6] 4.26 µM
inactive: outcome [7] | Potency [8] | Potency [9]

CCCCCCCCCCCCCCC[C@H](O)[C@H](N)CO
inactive: Potency [6] | outcome [7] | Potency [8] | Potency [9]
